Assay results as given in PubChem BioAssay (NCI).
The panel holds about 83,000 compounds, 20% with a hit somewhere; the sample as a whole holds those more often.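 The test compound was applied at a single concentration to cells in 96-well plates for 48 hours, and percent growth was recorded.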 Values without a mark were called inactive. The source made the active and inactive calls. The calls were made as follows: active = growth percent below 10; inactive = the rest.

Tested on: HOP-62 NSCLC
Test: NCI-60 one-dose screen, 48 h (100 = growth as untreated, 0 = no growth, -100 = all killed)
Conditions: 10 µM unless noted

SMILES | growth
CN(C)CCNc1nc2ccccc2c2c(=O)c3ccccc3sc12 | 21.7%
Nc1nc2ccc(CNc3ccc(C(=O)NC(CC(=O)O)C(=O)O)cc3)cc2c(=O)[nH]1 (stereo not drawn) | 26.5%
CC12CCC3C(CCC4CC(O)CCC43C)C1C/C(=C/O)C(=O)O2 (stereo not drawn) | 99.1%
COc1cc(/C=C/C(=O)c2ccc(Oc3ncnc4ccccc34)cc2)cc(OC)c1OC | 81.9%
Nc1n[nH]c2cccc(C#Cc3cccc(NC(=O)c4cccc(C(F)(F)F)c4)c3)c12 | 28.3%
COc1ccc(-c2nn(-c3ccc(NC(=O)c4ccc(Cl)c(C(F)(F)F)c4)cc3)cc2-c2ccncc2)cc1Cl | -24.9% (active)
CCCN1C(=O)CSC1=Nc1ccc2cc3ccc(N=C4SCC(=O)N4CCC)cc3nc2c1 | 47.6%
CCOC(=O)C1=C(N)Oc2cc(OC)ccc2C1c1ccc(F)c(F)c1 (stereo not drawn) | 37.7%
CC(C(C(=O)N1CCCCC1)N1CCCCC1)N1CCCCC1 (stereo not drawn) | 96.7%
COc1ccc2c(-c3ccc(F)cc3)c(C#N)c(=NC(C)=O)oc2c1 | 62.8%
COc1ccc(-c2nnc(SCC(=O)Nc3ccc(C(=O)/C=C/c4ccc(Cl)cc4)cc3)o2)cc1OC | 71.8%
COc1cccc(/C=N/C(=S)NC2(C)C3CCC(C3)C2(C)C)c1O (stereo not drawn) | 92%
CC1(C)N=C(N)N=C(N)N1c1ccc(OCC(=O)Nc2ccccc2)c(Cl)c1 | -3.64% (active)
FC(F)(F)c1cn(CCN2CCOCC2)c2ncnc(Cl)c12 | 55.9%
COc1ccc(-c2nn(-c3ccc(NC(=O)Nc4cc(C(F)(F)F)cc(C(F)(F)F)c4)cc3)cc2-c2ccncc2)cc1Cl | 19.5%
O=C(CNc1cccnc1)Nc1ccc(C(=O)/C=C/c2ccc(Cl)cc2)cc1 | 107%
CCc1ccc(C2=C/C(=C/c3ccc(Cl)cc3)C(=O)N2CCc2ccc(S(N)(=O)=O)cc2)cc1 | 34.1%
O=C(Nc1ccc(-n2ccc3c(NC(=O)c4ccccc4)nccc32)cc1)c1cccc(C(F)(F)F)c1 | 46.2%
O=S(=O)(CCN1CCOCC1)Nc1cc(-c2ccc3ncnc(Nc4ccc(F)c(Cl)c4)c3c2)cnc1Cl | -0.609% (active)
CCC1S/C(=N\N=C(/C)c2cc3ccccc3o2)N(c2ccccc2)C1=O (stereo not drawn) | 101%

SMILES | growth
COc1cccc(-c2nc3sccn3c2-c2ccnc(NCCNC(=O)c3ccccc3)n2)c1 | 111%
NC(N)=N/N=C/c1ccc([N+](=O)[O-])cc1 | 104%
C#C[C@@]1(O)[C@@H](CO)O[C@@H](n2cc(Br)c3c(Cl)ccnc32)[C@@H]1O | 36.4%
CCOC(=O)C(C)(CSSCC(C)(NC(=O)c1ccc2ccccc2c1)C(=O)OCC)NC(=O)c1ccc2ccccc2c1 (stereo not drawn) | 105%
O=C(C[n+]1cccc(Br)c1)c1ccc2c(c1)CCCC2 | 89%
CCC(C)Nc1ccc(N)cc1 (stereo not drawn) | 11.6%
Cc1cn(-c2nc3c(c(NCc4ccccc4)n2)COCC3)c2cccc(C(N)=O)c12 | 76.3% [0.5 µM]
Nc1ncnc2c1ccn2-c1cccc(NC(=O)c2cccc(C(F)(F)F)c2)c1 | 91.7%
COc1ccc(-c2nnc(SCC(=O)Nc3ccc(C(=O)/C=C/c4ccccc4)cc3)o2)cc1OC | 119%
CCCCCCCCCCCCCCCCCCNCc1ccc(Cl)cc1 | -77.7% (active)
Clc1ccc2c(c1)nnn1c3ncccc3c(Br)c21 | 63.7%
CCCOC(=O)c1ccc([N+](=O)[O-])o1 | 114%
[2H]c1nc(Nc2ncc(F)c(-c3cc(F)c4nc(C)n(C(C)C)c4c3)n2)c([2H])c([2H])c1CN1CCN(CC)CC1 | 51.2%
COc1ccccc1N1CCN(CC(O)COc2c(Br)c(Br)c(Br)c3c2OC(C)(C)C3)CC1 (stereo not drawn) | 66.1%
CCOC(=O)c1noc2c1CCc1cn(Cc3cc(OC)cc(OC)c3)cc1-2 | 95.6%
O=C1c2ccccc2C(=O)c2c(NCCN=Cc3c(O)ccc4ccccc34)cccc21 | 47%
Cc1[nH]n(C(=O)c2ccncc2)c(=O)c1N=Nc1ccc(S(=O)(=O)Nc2ccncn2)cc1 | 76.6%
O=C(Nc1ccc(Cl)c(Cl)c1)Nc1ccc(Cl)c([N+](=O)[O-])c1 | -3.52% (active)
COc1ccc(-c2cnc(-c3ccc(F)cc3)[nH]2)cc1 | 46.5%

Tested on: NCI-H460 lung
Test: as above
Conditions: 10 µM unless noted

SMILES | growth
CN(C)CCNc1nc2ccccc2c2c(=O)c3ccccc3sc12 | 1.33% (active)
Nc1nc2ccc(CNc3ccc(C(=O)NC(CC(=O)O)C(=O)O)cc3)cc2c(=O)[nH]1 (stereo not drawn) | 24.4%
CC12CCC3C(CCC4CC(O)CCC43C)C1C/C(=C/O)C(=O)O2 (stereo not drawn) | 110%
COc1cc(/C=C/C(=O)c2ccc(Oc3ncnc4ccccc34)cc2)cc(OC)c1OC | 84.5%
Nc1n[nH]c2cccc(C#Cc3cccc(NC(=O)c4cccc(C(F)(F)F)c4)c3)c12 | 40.3%
COc1ccc(-c2nn(-c3ccc(NC(=O)c4ccc(Cl)c(C(F)(F)F)c4)cc3)cc2-c2ccncc2)cc1Cl | 11.3%
CCCN1C(=O)CSC1=Nc1ccc2cc3ccc(N=C4SCC(=O)N4CCC)cc3nc2c1 | 36.8%
CCOC(=O)C1=C(N)Oc2cc(OC)ccc2C1c1ccc(F)c(F)c1 (stereo not drawn) | 16.8%
CC(C(C(=O)N1CCCCC1)N1CCCCC1)N1CCCCC1 (stereo not drawn) | 114%
COc1ccc2c(-c3ccc(F)cc3)c(C#N)c(=NC(C)=O)oc2c1 | 23.3%
COc1ccc(-c2nnc(SCC(=O)Nc3ccc(C(=O)/C=C/c4ccc(Cl)cc4)cc3)o2)cc1OC | 70%
COc1cccc(/C=N/C(=S)NC2(C)C3CCC(C3)C2(C)C)c1O (stereo not drawn) | 60.2%
CC1(C)N=C(N)N=C(N)N1c1ccc(OCC(=O)Nc2ccccc2)c(Cl)c1 | 15.3%
FC(F)(F)c1cn(CCN2CCOCC2)c2ncnc(Cl)c12 | 84.3%
COc1ccc(-c2nn(-c3ccc(NC(=O)Nc4cc(C(F)(F)F)cc(C(F)(F)F)c4)cc3)cc2-c2ccncc2)cc1Cl | -2.26% (active)
O=C(CNc1cccnc1)Nc1ccc(C(=O)/C=C/c2ccc(Cl)cc2)cc1 | 93.5%
CCc1ccc(C2=C/C(=C/c3ccc(Cl)cc3)C(=O)N2CCc2ccc(S(N)(=O)=O)cc2)cc1 | 2.69% (active)
O=C(Nc1ccc(-n2ccc3c(NC(=O)c4ccccc4)nccc32)cc1)c1cccc(C(F)(F)F)c1 | 2.21% (active)
O=S(=O)(CCN1CCOCC1)Nc1cc(-c2ccc3ncnc(Nc4ccc(F)c(Cl)c4)c3c2)cnc1Cl | 14.8%
CCC1S/C(=N\N=C(/C)c2cc3ccccc3o2)N(c2ccccc2)C1=O (stereo not drawn) | 123%

SMILES | growth
COc1cccc(-c2nc3sccn3c2-c2ccnc(NCCNC(=O)c3ccccc3)n2)c1 | 84.9%
NC(N)=N/N=C/c1ccc([N+](=O)[O-])cc1 | 104%
C#C[C@@]1(O)[C@@H](CO)O[C@@H](n2cc(Br)c3c(Cl)ccnc32)[C@@H]1O | 45%
CCOC(=O)C(C)(CSSCC(C)(NC(=O)c1ccc2ccccc2c1)C(=O)OCC)NC(=O)c1ccc2ccccc2c1 (stereo not drawn) | 102%
O=C(C[n+]1cccc(Br)c1)c1ccc2c(c1)CCCC2 | 105%
CCC(C)Nc1ccc(N)cc1 (stereo not drawn) | 9.41% (active)
Cc1cn(-c2nc3c(c(NCc4ccccc4)n2)COCC3)c2cccc(C(N)=O)c12 | 45.8% [0.5 µM]
Nc1ncnc2c1ccn2-c1cccc(NC(=O)c2cccc(C(F)(F)F)c2)c1 | 45.8%
COc1ccc(-c2nnc(SCC(=O)Nc3ccc(C(=O)/C=C/c4ccccc4)cc3)o2)cc1OC | 103%
CCCCCCCCCCCCCCCCCCNCc1ccc(Cl)cc1 | -71.6% (active)
Clc1ccc2c(c1)nnn1c3ncccc3c(Br)c21 | 78.6%
CCCOC(=O)c1ccc([N+](=O)[O-])o1 | 91.4%
[2H]c1nc(Nc2ncc(F)c(-c3cc(F)c4nc(C)n(C(C)C)c4c3)n2)c([2H])c([2H])c1CN1CCN(CC)CC1 | 43.9%
COc1ccccc1N1CCN(CC(O)COc2c(Br)c(Br)c(Br)c3c2OC(C)(C)C3)CC1 (stereo not drawn) | 15.1%
CCOC(=O)c1noc2c1CCc1cn(Cc3cc(OC)cc(OC)c3)cc1-2 | 109%
O=C1c2ccccc2C(=O)c2c(NCCN=Cc3c(O)ccc4ccccc34)cccc21 | 88.7%
Cc1[nH]n(C(=O)c2ccncc2)c(=O)c1N=Nc1ccc(S(=O)(=O)Nc2ccncn2)cc1 | 115%
O=C(Nc1ccc(Cl)c(Cl)c1)Nc1ccc(Cl)c([N+](=O)[O-])c1 | 1.62% (active)
COc1ccc(-c2cnc(-c3ccc(F)cc3)[nH]2)cc1 | 103%
